Measurements published in PubChem BioAssay (NCATS).
Several values for one entry are separate records, joined by “and”; a condition that tells them apart may be missing. Equal entries are not always repeated. Inconclusive results are not listed. Activity calls are given as the source filed them. Unless noted, calls come from the whole dose curve; as a rule, active = well fitted curve in the direction sought with a large enough effect; inconclusive = small, poorly fitted or top-dose-only effect, or another doubt; inactive = no such curve, though single readings can be large; an effect the other way counts as inactive or inconclusive.

Assays:
[1] = Cell Viability - MRC5 (AID 434; calls by dose curve;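 note: potency is the fitted concentration of half-maximal effect; cells exposed to compound for 40 hours at 37 °C; potency reflects cytotoxicity seen as loss of intracellular ATP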); settings: MRC5 lung fibroblast viability, qHTS
How it was run: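 ATP luminescence read-out (CellTiter-Glo, 20 min RT) after 40 hr, 37 °C compound exposure of 1500 MRC5 cells/well. Data normalized to DMSO (basal) and 100 uM tamoxifen (100% inhibition); AC50 from standard Hill equation.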

[2] = Cell Viability - HUV-EC-C (AID 542); settings: HUV-EC-C endothelial cell viability, qHTS; series mostly up to 92.2 µM;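 note: cells exposed to compound for 40 hours; % is set by controls: 0 for no effect and ±100 for the full control effect; nearly all actives have a fitted effect of over 35% in size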
How it was run: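 CellTiter-Glo luminescence measured ATP loss in HUV-EC-C cells (1000/well) after 40 hr compound exposure at 37 °C, in complete culture medium. Concentration-response data were Hill-fitted to give AC50.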

[3] = Cellular Toxicity (caspase-3) HepG2 (AID 654); settings: HepG2 caspase-3 activation, luminescence; series mostly up to 92.2 µM;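 note: cells exposed to compound for 16 hours before reading; 0% = DMSO alone and 100% = caspase signal from 100 µM tamoxifen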
How it was run: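 Caspase 3/7 activation is measured as a luminescence increase (aminoluciferin substrate) after 16 h compound exposure of human hepatocarcinoma HepG2 cells. AC50 values are Hill fits, scaled between DMSO baseline and 100 uM tamoxifen stimulation.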

[4] = Cellular Toxicity (caspase-3) HUV-EC-C (AID 656); settings: HUV-EC-C cells, caspase-3 activation (apoptosis); series mostly up to 92.2 µM
How it was run: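 Concentration-dependent caspase 3/7 induction was assessed in HUV-EC-C cells exposed for 16 hours. Data scaled between DMSO and tamoxifen (100 uM) controls.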

[5] = Cellular Toxicity (caspase-3) MRC-5 (AID 659); settings: MRC-5 cells, luminescence, normalized: DMSO 0%, 10 µM staurosporine 100%; series mostly up to 91.7 µM
How it was run: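 MRC-5 fibroblasts, 1500/well; 16 h cpd, 37 °C; Caspase-Glo 3/7, 1 h RT; lumi read. Norm: DMSO = 0%, 10 uM staurosporine = 100%. Hill-fit AC50 from qHTS conc-response.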

[6] = Cellular Toxicity (caspase-3) SK-N-SH (AID 661); settings: SK-N-SH caspase-3 activation, qHTS, DMSO as zero, staurosporine as full; series mostly up to 91.7 µM
How it was run: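 Caspase 3/7 activation was read by luminogenic substrate cleavage after 16 hour treatment of SK-N-SH cells. Signal was scaled between DMSO and 10 uM staurosporine, and concentration-response data were fitted with the Hill equation for AC50.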

[7] = Cellular Toxicity (caspase-3) Hek293 (AID 664); settings: HEK293 caspase-3 activation, DMSO = 0%, 100 µM tamoxifen = 100%; at 92.2 µM (top of the series);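 note: cells exposed to compound for 16 h at 37 °C before readout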
How it was run: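 Concentration-response qHTS: caspase 3/7 activation measured by luminescent aminoluciferin substrate cleavage after 16 h compound exposure of Hek 293 cells. AC50 from Hill equation, with DMSO as basal and 100 uM tamoxifen as 100%.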

[8] = Cellular Toxicity (caspase-3) N2a (AID 665); settings: N2a cells, luminescence, normalized: DMSO 0%, 10 µM staurosporine 100%; series mostly up to 92.2 µM;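 note: compound exposure lasted 16 h at 37 °C before readout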
How it was run: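 Caspase-3/7 activation measured as luminescence from Caspase-Glo reagent (1 h, room temperature) after 16 h compound exposure of mouse N2a cells. AC50 values from Hill-equation concentration-response, scaled between DMSO and 10 uM staurosporine.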

[9] = Cellular Toxicity (caspase-3) NIH 3T3 (AID 666); settings: NIH 3T3 caspase-3 activation, apoptosis/toxicity, 0% DMSO, 100% is 100 µM tamoxifen; series mostly up to 92.2 µM;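 note: 0% = DMSO basal and 100% = 100 µM tamoxifen stimulation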
How it was run: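 Caspase-Glo 3/7 luminescence reported caspase activation in 1000 NIH 3T3 cells/well after 16 h compound exposure at 37 C. DMSO set basal and 100 uM tamoxifen set 100% stimulation; concentration-response modeled with the Hill equation for AC50.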

[10] = Cellular Toxicity (caspase-3) Renal Proximal Tubule (AID 667); settings: renal proximal tubule cells, primary cells freshly taken from rat; Potency: caspase-3 activation; series mostly up to 91.7 µM;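 note: cells exposed to compound for 16 hours at 37 °C before detection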
How it was run: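 Caspase-Glo 3/7 read-out, rat primary kidney proximal tubule cells. Compound exposure 16 h, 37 °C; detection after 1 h at RT. Activity scaled to DMSO and 10 uM staurosporine.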

[11] = MultiTox-Fluor Cytotoxicity Assay - LYMP1-001 - Dead Cells (AID 946); settings: LYMP1-001 lymphoblastoid cells, dead-cell protease fluorescence; series mostly up to 92.2 µM;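 note: 0% = DMSO and 100% = tetraoctylammonium bromide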
How it was run: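 LYMP1-001 lymphoblastoid cells (2500/well) treated 16 h at 37 C. Dead-cell protease cleavage of bis-AAF-R110 read at Ex/Em 485/520. Normalized to DMSO and 15 uM tetraoctylammonium bromide; AC50 from Hill fits.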

[12] = MultiTox-Fluor Cytotoxicity Assay - LYMP1-003 - Dead Cells (AID 961); settings: LYMP1-003 lymphoblastoid cells, dead-cell protease fluorescence; series mostly up to 92.2 µM;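 note: 0% = DMSO and 100% = tetraoctylammonium bromide; nearly all actives have a fitted effect of over 70% in size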
How it was run: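 LYMP1-003 human lymphoblastoid cells (2500/well) exposed to compound 16 h at 37 C in complete medium; dead-cell protease read with bis-AAF-R110 fluorescence (Ex/Em 485/520) after 60 min at room temperature. Normalized to DMSO and 15 uM tetraoctylammonium bromide; AC50 from Hill fit.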

[13] = MultiTox-Fluor Cytotoxicity Assay - LYMP1-003 - Live Cells (AID 962); settings: LYMP1-003 lymphoblastoid cells, MultiTox-Fluor live-cell protease fluorescence; series mostly up to 92.2 µM;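 note: 0% = DMSO only and full loss = 92 µM tetraoctylammonium bromide; cytotoxic hits lower the live-cell protease signal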
How it was run: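 Live-cell protease activity (GF-AFC substrate, 405/510 nm, 60 min at room temperature) after 16 h, 37 C compound exposure of human lymphoblastoid LYMP1-003 cells; concentration-response fitted to the Hill equation for AC50.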

[14] = Cell Viability - LYMP1-003 - Assay at 24 hr (AID 963); settings: LYMP1-003 lymphoblastoid cell viability; series mostly up to 92.2 µM;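 note: plate controls were DMSO only for no effect and tetraoctylammonium bromide positive control for full effect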
How it was run: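 Concentration-response qHTS: ATP loss measured by CellTiter-Glo luminescence after 24 h compound exposure at 37 C. Cells were LYMP1-003 human lymphoblastoid, 2500 per well. AC50 derived via standard Hill equation modeling.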

[15] = Cell Viability - LYMP1-002 - Assay at 24 hr (AID 993); settings: LYMP1-002 lymphoblastoid cells viability; series mostly up to 92.2 µM; note: % is set by controls: 0 for no effect and ±100 for the full control effect
How it was run: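 qHTS cytotoxicity at 24 h: CellTiter-Glo ATP luminescence in lymphoblastoid line LYMP1-002 incubated with compound at 37 °C. Concentration-response modeled with the Hill equation for AC50; tetraoctylammonium bromide served as positive control.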

[16] = qHTS Assay for Identification of Small Molecule Inducers of Hypoxia Response (AID 2120; active = well fitted curve in the direction sought with a large enough effect in the signal ratio, with a control signal flat, not every such curve was filed as active; the % refers to the signal ratio; note: 0% is about no effect); settings: hypoxia response reporter cells, beta-lactamase ratio readout; series mostly up to 104 µM
How it was run: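 Reporter induction read as the CCF4 blue/green (460nm/530nm) emission ratio after 2.5 h dye loading at room temperature. ME-180 HRE-beta-lactamase cells received titrated compounds for 17 h at 37 degrees Celsius; AC50 values derived.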

[17] = target: Peroxisome proliferator-activated receptor alpha (Homo sapiens) (UniProt Q07869); assay: qHTS assay for small molecule agonists of the peroxisome proliferator-activated receptor alpha (PPARalpha) signaling pathway (AID 651778); settings: PathHunter PPARalpha complementation, chemiluminescence, 6 h; max response: active compounds read high; note: % of control where 0% means no effect
How it was run: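 Enzyme-fragment complementation assay in which ligand-bound PPARalpha translocates and forms an active enzyme that generates chemiluminescence. Cells were plated overnight, exposed to compound for 6 hr at 37 C, and then given detection reagent for 60 min at room temperature.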

[18] = qHTS assay for small molecule agonists of the antioxidant response element (ARE) signaling pathway measured by Nrf2-dependant transcriptional activity - cell viability counter screen (AID 720653; active = well fitted curve in the direction sought with a large enough effect in the repeat runs; an effect the other way counts as inactive or inconclusive; note: % is set by controls: 0 for no effect and ±100 for the full control effect); settings: ARE-bla HepG2 viability, CellTiter-Glo ATP luminescence, 16 h; max response: active compounds read low
How it was run: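 ARE-bla HepG2 cells treated with compounds for 16 h at 37C; this counter screen measures viability as intracellular ATP by CellTiter-Glo luminescence after 30 min at room temperature.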

[19] = qHTS assay for cell viability of HEK293 cells (AID 743288); settings: ATP luminescence (CellTiter-Glo), 18 h; max response: active compounds read low; note: % is set by controls: 0 for no effect and ±100 for the full control effect; nearly all actives have a fitted effect of over 50% in size
How it was run: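 HEK293, 18 h, 37 C, ATP luminescence. Cells at 2,000/well were allowed at least 5 h to settle before dosing; CellTiter-Glo developed 30 min at RT.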

[20] = qHTS assay for cell viability of the p53RE-bla HCT-116 cell line (AID 743292); settings: p53RE-bla HCT-116 viability, ATP luminescence, 16 h; series mostly up to 95 µM; note: % is set by controls: 0 for no effect and ±100 for the full control effect; nearly all actives have a fitted effect of over 55% in size
How it was run: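 ATP-based luminescence, 16 h compound exposure at 37 C, p53RE-bla HCT-116 cells at 4,000/well.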

Chain of Peroxisome proliferator-activated receptor alpha (Homo sapiens) (Q07869 whole entry, looked up, the tested form may be a part): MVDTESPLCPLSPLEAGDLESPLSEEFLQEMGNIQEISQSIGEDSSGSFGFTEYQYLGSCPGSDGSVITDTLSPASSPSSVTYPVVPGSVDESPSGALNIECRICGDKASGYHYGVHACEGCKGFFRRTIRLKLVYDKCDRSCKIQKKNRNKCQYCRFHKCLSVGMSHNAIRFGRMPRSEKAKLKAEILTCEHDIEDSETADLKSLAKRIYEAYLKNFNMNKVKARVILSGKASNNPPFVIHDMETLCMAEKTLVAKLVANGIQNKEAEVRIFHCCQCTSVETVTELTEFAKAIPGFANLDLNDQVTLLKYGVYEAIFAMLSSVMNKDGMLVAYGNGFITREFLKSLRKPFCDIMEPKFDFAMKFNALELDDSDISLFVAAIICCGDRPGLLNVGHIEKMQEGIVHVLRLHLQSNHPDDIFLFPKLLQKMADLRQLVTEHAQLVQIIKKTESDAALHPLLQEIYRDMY

Cc1ccc2ccc3cccc4ccc1c2c34
inactive: Potency [1] > 92 µM | Potency [2] | Potency [3] | Potency [4] | outcome [5] | outcome [6] | caspase-3 activation [7] 0.114% | outcome [8] | outcome [9] | Potency [10] | Potency [11] | Potency [12] | Potency [13] | Potency [14] | Potency [15] | Potency [16] | max response [17] -2.03% | max response [18] 2.48% | max response [19] -6.64% | Potency [20]

CCCCCCCCC1CO1 (stereo not given)
inactive: Potency [1] > 92 µM | Potency [2] | Potency [3] | Potency [4] | outcome [5] | outcome [6] | caspase-3 activation [7] 0.315% | outcome [8] | outcome [9] | Potency [10] | Potency [11] | Potency [12] | Potency [13] | Potency [14] | Potency [15] | Potency [16] | max response [17] -3.27% | max response [18] 14.9% | max response [19] 4.27% | Potency [20]

c1cc2c3c(c1)ccc1cccc(c13)C2
inactive: Potency [1] > 92 µM | Potency [2] | Potency [3] | Potency [4] | outcome [5] | outcome [6] | caspase-3 activation [7] -1.87% | outcome [8] | outcome [9] | Potency [10] | Potency [11] | Potency [12] | Potency [13] | Potency [14] | Potency [15] | Potency [16] | max response [17] 6.26% | max response [18] -4.5% | max response [19] 3.07% | Potency [20]

CC(C)OCC1CO1 (stereo not given)
inactive: Potency [1] > 92 µM | Potency [2] | Potency [3] | Potency [4] | outcome [5] | outcome [6] | caspase-3 activation [7] -0.484% | outcome [8] | outcome [9] | Potency [10] | Potency [11] | Potency [12] | Potency [13] | Potency [14] | Potency [15] | Potency [16] | max response [17] -4.21% | max response [18] 0.394% | max response [19] -0.12% | Potency [20]

Cc1ccc(S(N)(=O)=O)cc1
inactive: Potency [1] > 92 µM | Potency [2] | Potency [3] | Potency [4] | outcome [5] | outcome [6] | caspase-3 activation [7] -1.71% | outcome [8] | outcome [9] | Potency [10] | Potency [11] | Potency [12] | Potency [13] | Potency [14] | Potency [15] | Potency [16] | max response [17] -6.35% and -0.652% | max response [18] 3.25% and -8.35% | max response [19] -5.31% and -1.83% | Potency [20]

C=CC1CO1 (stereo not given)
inactive: Potency [1] > 92 µM | Potency [2] | Potency [3] | Potency [4] | outcome [5] | outcome [6] | caspase-3 activation [7] -0.428% | outcome [8] | outcome [9] | Potency [10] | Potency [11] | Potency [12] | Potency [13] | Potency [14] | Potency [15] | Potency [16] | max response [17] 1.5% | max response [18] -12.7% | max response [19] -1.41% | Potency [20]
